aSyn yeast inh: rescues yeast growth from alpha-synuclein toxicity; hit rate 0.14% among 370,000; Yeast expressing alpha-synuclein, growth rescue, BacTiter-Glo, 24 h; Potency, µM (doses to about 46.1 µM), usual class: activators; note: nearly all actives have a fitted effect of over 65% in size
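Screening used galactose-induced yeast with toxic alpha-synuclein levels, exposed to compound for 24 hr at 30 deg C. Cell growth, read with BacTiter-Glo luminescence, gave the measured signal.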
TDP43 rescue: inhibitors of TDP-43 toxicity in yeast. TDP-43 expressing yeast growth rescue, BacTiter-Glo, 24 h. Potency, µM (titrated, usually from 46.1 µM), hits mostly activators. hit rate 1.8% among 410,000; note: nearly all actives have a fitted effect of over 50% in size
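Yeast expressing TDP-43 (pregrown in raffinose, seeded at OD600=0.02 in galactose medium) exposed to compounds 24 hr at 30 deg C. Growth read by BacTiter-Glo luminescence; rescue of toxicity appears as increased signal.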
Abeta yeast res: compounds reversing amyloid beta toxicity in yeast. yeast expressing A-beta42, growth rescue, OD600, 48 h; response scale: 0% DMSO, 100% iron-clioquinol control. Potency, µM (highest dose often 46.1 µM), most hits filed as activators. hit rate 0.063% among 410,000. AID 1347071; note: nearly all actives have a fitted effect of over 55% in size
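Yeast growth medium received pinned compounds, then yeast cells expressing toxic A-beta were added; plates incubated at 30 C for 48 hr. Growth read as absorbance at 600 nm, normalized to DMSO and equimolar FeCl3 plus clioquinol controls.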
FUS yeast rescue: suppressors of FUS proteinopathy in yeast | Potency, µM (doses to about 76.6 µM), usual class: activators | S. cerevisiae FUS-expressing, growth rescue, OD600, 24 h | hit rate 0.24% among 390,000; note: nearly all actives have a fitted effect of over 55% in size
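Absorbance at 600 nm, taken 24hr after compound addition, measured rescue of FUS-yeast growth at 30C. Induction used 2% galactose with seeding at OD 0.005. Controls: CP55940 from 92uM final, DMSO only.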
Each line names hits and unclear results; the compound was inactive in the other large screens. Shown are actives, neighbours in structure and some others; about 2.1% of the full set was active somewhere. Calls come from the whole dose curve; as a rule, active = well fitted curve in the direction sought with a large enough effect; inconclusive = small, poorly fitted or top-dose-only effect, or another doubt; inactive = no such curve, though single readings can be large; an effect the other way counts as inactive or inconclusive.

O=C(NC(=S)Nc1cccc(C(F)(F)F)c1)c1ccc2nonc2c1	TDP43 rescue 11µM
Cc1ccc(CNC(=O)c2sc3nc4n(c(=O)c3c2C)CCCCC4)cc1	TDP43 rescue 25µM (no result: aSyn yeast inh)
Cc1ccc(S(=O)(=O)N2CC3C(=O)C[C@@H](c4ccccc4)N(S(=O)(=O)c4ccc(CCCOCCOCCNC(=O)OC(C)(C)C)cc4)C3CC2c2ccccc2)cc1 (some centres undefined)	FUS yeast rescue inconclusive
O=c1[nH]c(Sc2ccc([N+](=O)[O-])cc2[N+](=O)[O-])nc2ccccc12	TDP43 rescue 13µM
CCC(C)Sc1ccc(-c2nc3ccccn3c2NCc2ccccc2)cc1OC (centres undefined)	none
CCC(C)c1ccc(NC(=O)Nc2cnccn2)cc1 (centres undefined)	aSyn yeast inh inconclusive, TDP43 rescue inconclusive
CCOC(=O)C1CCN(S(=O)(=O)c2ccc(OC)c(OC)c2)CC1	none
O=C(CSc1cccc[n+]1[O-])N1CCCCCC1	none
CCc1cc(C(=O)N2CCN(c3ccccc3OC)CC2)sc1C	TDP43 rescue 13µM
Cc1nc2ccccn2c1C(=O)/C=C/c1cccc([N+](=O)[O-])c1	TDP43 rescue 2.5µM
CCOc1ccc(-c2nc(N)ncc2-c2ccc(Cl)cc2)c(O)c1	TDP43 rescue 22µM
Cc1nc(Nc2ccccc2)sc1C(=O)c1ccccc1	none
O=C1[C@@H](Oc2ccccc2)[C@@H](c2ccncc2)N1c1ccncc1	none
Cc1nn(-c2ccccc2)c(OC(=O)c2cccs2)c1S(=O)(=O)c1ccccc1	none
COC(=O)[C@]12C[C@H](CC(=O)NCC34CC5CC(CC(C5)C3)C4)C(=O)N(Cc3cccc4ccccc34)C1=C[C@H](C(C)(C)C)O[C@@H]2C	none (no result: aSyn yeast inh, TDP43 rescue, Abeta yeast res)
CCOc1ccc(NC(=O)CC2C(=O)N(c3cccc(C)c3)C(=O)N2CCC2=CCCCC2)cc1 (centres undefined)	FUS yeast rescue 35µM (no result: aSyn yeast inh)
CCOCCCn1c(SCC(=O)NCc2ccco2)nc2c(sc3ccccc32)c1=O	none (no result: aSyn yeast inh)
CCOc1cc(OCC)cc(C(=O)NC(=S)Nc2cccc(C(F)(F)F)c2)c1	none (no result: FUS yeast rescue)
CC(=O)c1sc(Nc2ccc(Oc3ccccc3)cc2)nc1C	TDP43 rescue 35.5µM
COc1ccc(N2CCN(CCCNC(=O)CCc3cccc(F)c3)CC2)cc1	none (no result: aSyn yeast inh, TDP43 rescue, Abeta yeast res)
COC(=O)c1cc(-c2c(C)oc3cc(OC)ccc3c2=O)c(C)o1	none
COc1ccc(NC(=O)c2cc3c(C)nn(-c4ccccc4)c3s2)cc1	none (no result: aSyn yeast inh, TDP43 rescue, Abeta yeast res)
CCc1ccccc1N(C)C(=O)C1CCCN(c2ncnc3c2nc2n3CCCCC2)C1 (centres undefined)	TDP43 rescue 11µM (no result: aSyn yeast inh)
Cc1ccccc1OCCCc1c(C)n[nH]c1C	TDP43 rescue 20µM
Cc1cccc(N2CC(c3nc4ccc(C)cc4[nH]3)CC2=O)c1 (centres undefined)	none (no result: aSyn yeast inh)
CC1(C(=O)NS(=O)(=O)c2ccccc2Cl)CCN1C(=O)C1(c2ccc(Cl)cc2)CCC1 (centres undefined)	TDP43 rescue 13µM
Cc1nn(-c2ccc(N3CCCCC3)nn2)c(C)c1CCC(=O)Nc1ccc(F)cc1F	none (no result: aSyn yeast inh)
O=C(Nc1ccccc1F)c1ccc(CSc2ccccc2)o1	TDP43 rescue 13µM
Brc1ccc(OCc2nnnn2-c2ccccc2)cc1	TDP43 rescue 22µM
Cc1cc2c(NC3CCCCC3)ncnc2s1	TDP43 rescue 11.2µM
Cc1cccc(Cn2c(-c3ccccc3)nc3ccccc32)c1	TDP43 rescue 14µM (no result: aSyn yeast inh)
COC(=O)[C@]12C[C@H](CC(=O)NCc3ccccc3)C(=O)N(Cc3ccc(Cl)cc3Cl)C1=C[C@H](C1CCCC1)O[C@@H]2C	none (no result: aSyn yeast inh, TDP43 rescue, Abeta yeast res)
c1ccc(CCSc2nnc(-c3cccnc3)n2Cc2ccccc2)cc1	none (no result: aSyn yeast inh, TDP43 rescue, Abeta yeast res)
CC1=NNC(=O)/C1=C\c1cn(-c2ccccc2)nc1-c1cccs1	FUS yeast rescue inconclusive
Cc1ccccc1CC1(CO)CCCN(C(=O)CCCN2CCCCC2=O)C1 (centres undefined)	none (no result: TDP43 rescue)
CCOC(=O)C1CCCN(C(=O)c2ccc3c(c2)N(Cc2cccc(Cl)c2)C(=O)c2ccccc2S3(=O)=O)C1 (centres undefined)	none (no result: aSyn yeast inh)
COc1ccc(NC(=O)CC2(CC(=O)O)CCCC2)cn1	TDP43 rescue 13µM
C/C=C/c1cc(OC)c2c(c1)[C@H](C)[C@@H](c1ccc(O)c(OC)c1)O2	aSyn yeast inh 7.9µM
Cc1ccc(C)c(N2CCN(c3ccncc3N)CC2)c1	none
COc1ccc(OCC(=O)N2CCC(n3nccc3NC(=O)C3CC3)CC2)cc1	none
CN(C(=O)C1Cc2c(-c3ccc(Cl)cc3)ccnc2O1)c1ccccc1 (centres undefined)	TDP43 rescue 22µM
Cc1ccc2c(Sc3ccccc3)c(C(=O)NCc3ccccc3F)[nH]c2c1	none (no result: aSyn yeast inh)
CC(CNC(=O)CCCn1c(=O)c2cccn2c2ccc(F)cc21)c1ccccc1 (centres undefined)	TDP43 rescue 25µM, FUS yeast rescue inconclusive (no result: aSyn yeast inh)
COc1ccc(OCc2nnnn2-c2ccccc2)cc1	none
COCCCNC(=O)C[C@H]1C[C@@]2(C(=O)OC)C(=C[C@H](C(C)C)O[C@@H]2C2CC2)N(Cc2ccc(Cl)cc2Cl)C1=O	FUS yeast rescue 28µM (no result: aSyn yeast inh, TDP43 rescue, Abeta yeast res)
CC(C)(C)NC(=O)CSc1nc2ccc(Nc3nc(N4CCOCC4)nc(N4CCOCC4)n3)cc2s1	aSyn yeast inh inconclusive, TDP43 rescue 11µM
COc1ccc(S[C@]2(C(=O)N3CCN(C(C)=O)CC3)CC(=O)N(C(=O)c3ccccc3)[C@@H]2c2ccc(OC)cc2)cc1	none (no result: aSyn yeast inh, TDP43 rescue, Abeta yeast res)
COc1ccc(NC(=O)C2(C)CCN2Cc2csc3ccccc23)cc1OC (centres undefined)	none
COc1ccc(CCNC(=O)c2ccc3c(c2)N(Cc2cccc(C)c2)C(=O)c2ccccc2S3(=O)=O)cc1OC	FUS yeast rescue inconclusive (no result: aSyn yeast inh)
Cc1ccc(CCNC(=O)CCCn2c(=O)c3cccn3c3ccc(F)cc32)cc1	TDP43 rescue 35µM (no result: aSyn yeast inh)
O=C(O)CC1(CC(=O)Nc2ccc(Oc3cccc(C(F)(F)F)c3)nc2)CCCC1	none
CCOC(=O)c1sc(=S)n(-c2ccc(OC)cc2)c1C	TDP43 rescue 20µM
c1ccc(Oc2ncnc3sccc23)cc1	TDP43 rescue 11µM
O=C(NC(=S)Nc1ccccc1N1CCCCC1)c1ccco1	TDP43 rescue 35µM
CSc1ccc(S(=O)(=O)N2CCC(C(=O)N3CCc4ccccc4C3)CC2)cc1	none
O=C(Nc1ccc(Cl)cc1)OCc1ccccn1	none
CCOc1ccc(NC(=O)CN(c2ccccc2OCC)S(=O)(=O)c2ccccc2)cc1	none (no result: aSyn yeast inh)
Brc1ccccc1C1CC(c2ccccc2)=Nc2ccccc2N1 (centres undefined)	TDP43 rescue 35µM
O=C(O)c1ccc2c(c1)S(=O)(=O)c1cc(N3CCN(c4cnccn4)CC3)ccc1C2=O	none
Cc1ccccc1Nc1nc(N)nc(CSc2ccc(F)cc2)n1	TDP43 rescue 25µM
Clc1ccc2nnnc(-c3ccccc3)c2c1	TDP43 rescue 3.2µM
CCOc1ccccc1NC(=O)CCC(=O)Nc1ccccc1OCC	none

Compound activity (PubChem)
